Screening data (PubChem BioAssay)
Insulin prom inh = TRM-6 insulin promoter activity inhibition; inhibition, % at 2 µM; 130,000 compounds, 0.9% hits; TRM-6 cells (human fetal islet line), insulin promoter-eGFP reporter, imaging; reporter expression induced with tamoxifen;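 active means inhibition above the mean plus 3 SD, with well images judged a real hit on visual review, cut at about 60% in these data, passing the limit was not always enough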
Ins promoter up = MIN6 insulin promoter up-regulation; MIN6 insulin promoter-GFP reporter, high-content imaging; hits give high values; 190,000 compounds, 0.3% hits; AID 1625; z-score at 5 µM;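 active means z-score above 3 at 5 µM with at least 500 cells counted in the well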
PTEN del growth = PTEN-deleted cell growth suppression | viability, % at 10 µM | HCT116 PTEN-null viability, CellTiter-Glo, 60 h; hits give low values | 140,000 compounds, 1.2% hits;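 active means viability at or below a set limit, 4 SD under the median of all tested compounds, cut at about 3.7% in these data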;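 further: PTEN knockout HCT116 line with beta catenin targeted HCT116 as companion control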
Lmaj promast = inhibitors of Leishmania major promastigote growth | inhibition, % at 10 µM | Leishmania major promastigotes, resazurin fluorescence viability | 200,000 compounds, 9% hits; in the data active means inhibition above about 50%;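 further: promastigotes grown with compound for 44 hours at 28 °C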
bCat KO growth = beta-catenin-lacking colon tumor cell growth suppression. viability, % at 10 µM. HCT116 beta-catenin knockout viability, CellTiter-Glo, 60 h; hits give low values. AID 818. 140,000 compounds, 1.5% hits;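 active means viability at or under a set limit, the compound median less 4 SD, cut at about 6% in these data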
Autophagy mod = autophagy modulation, high-content screen. MEF GFP-LC3 puncta imaging; test concentration mostly 10 µM. calls only at 10 µM (by protocol). 190,000 compounds, 0.98% hits. AID 463193;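 active means percentage of spot-positive cells more than 3 SD above its plate mean, without a fluorescence outlier flag or 80% toxicity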
Numbers stand for hits; – = inactive; ? = inconclusive; · = no result shown; + = active, no number. A selection: hits, their analogues and other compounds. The true share with any hit is near 9.6%.

SMILES	Insulin prom inh	Ins promoter up	PTEN del growth	Lmaj promast	bCat KO growth	Autophagy mod
CCOC(=O)c1ccc(Oc2nc(NC)nc(Nc3ccccc3)n2)cc1	–	–	–	97	–	–
N#Cc1ccccc1NC(=O)CSc1nnc(-c2ccncc2)o1	·	–	·	–	·	–
N#CCSc1ncnc2sc3c(c12)CCC3	·	–	–	–	–	–
O=C(Nc1ccc2nc(SCc3ccc(Cl)cc3)sc2c1)c1ccccc1C(=O)N1CCOCC1	·	–	–	–	–	+
CCN(CCCNC(=O)COc1cc(=O)n(C)c2ccccc12)c1ccccc1	–	·	–	65	–	–
Nc1nc(Nc2ccccc2)sc1C(=O)c1ccccc1	·	–	·	·	·	·
O=S(=O)(c1ccc(Cl)s1)N1CCCc2cccc(O)c21	–	–	–	–	–	–
COc1ccc(-n2c(-c3ccc(Br)cc3)c[n+]3c2CCC3)cc1	–	?	·	100	·	–
Cc1ccc([N+](=O)[O-])c(OCCN2CCNCC2)c1	–	–	–	–	–	–
Cc1cc2nc(CCN(Cc3cccnc3)C(=S)Nc3ccc(F)cc3)[nH]c2cc1C	·	–	–	–	–	–
CO/N=C/c1ccc(Sc2ccccc2)c([N+](=O)[O-])c1	–	–	–	–	–	–
Cc1cc(C)cc(NC(=S)NC2CC3CCC(C2)N3Cc2ccco2)c1 (configuration not stated)	·	–	–	90	–	–
Cc1nc2c(-c3ccccc3)c(C)nn2c(C)c1CCC(=O)NC(C)CCc1ccco1 (configuration not stated)	·	–	–	100	–	–
N#CC1=C(SCC(=O)c2ccc(Br)cc2)NC2=C(C(=O)CCC2)C1c1ccco1 (configuration not stated)	·	–	–	–	–	–
CCN(CC)P(=O)(Nc1ccccc1Br)c1ccc(N(C)C)cc1NC(=O)c1ccco1 (configuration not stated)	–	–	·	73	·	–
O=C(O)C(Cc1ccc(O)cc1)N1C(=O)C2CCCCC2C1=O (configuration not stated)	·	–	·	·	·	·
CC(/C=N/NC(=O)c1ccncc1)=C\c1ccc(C(C)C)cc1	–	3.19	–	–	–	–
CCCCN(CCCC)S(=O)(=O)c1ccc(OC)c2ncccc12	–	–	–	75	–	–
COc1ccc(C(C(=O)NC2CCCCC2)N(C(=O)CCl)c2ccc(OC)cc2)cc1 (configuration not stated)	–	·	0.8	93	1.4	–
CCCN1CCN(C(c2cc3cc(OCC)ccc3[nH]c2=O)c2nnnn2C2CCCCC2)CC1 (configuration not stated)	–	–	–	–	–	–
Cc1nc2ccc(NC(=O)c3nn(CC(C)C)c(=O)c4ccccc34)cc2s1	–	–	–	–	–	–
NC(=O)c1c(NC(=O)Cn2cnc([N+](=O)[O-])n2)sc2c1CCCC2	·	–	·	·	·	·
C=CCn1c(-c2ccc(F)cc2)n[nH]c1=S	–	–	·	–	·	–
CCOc1ccccc1C(=O)Nc1ccccc1O	–	–	–	71	–	–
CCOc1ccc2c(C)c(C)c(=O)oc2c1OCC	·	·	–	–	–	–
SMILES	Insulin prom inh	Ins promoter up	PTEN del growth	Lmaj promast	bCat KO growth	Autophagy mod
Cc1ccc(Nc2nc(N)c([N+](=O)[O-])c(NCCO)n2)cc1C	·	–	·	·	·	·
COc1ccc(N(C(=O)CCl)C(C(=O)NC2CCCCC2)c2cccnc2)cc1 (configuration not stated)	–	·	2.5	97.5	2.8	–
CCOc1ccc(-c2ccc(C=O)o2)c([N+](=O)[O-])c1	–	–	–	–	–	–
CCN(CC)S(=O)(=O)c1ccc2c(c1)c(=O)c(C(=O)N1CCc3ccccc3C1)cn2C	·	–	–	–	–	–
COc1ccccc1NC(=S)NN1CCN(C)CC1	–	–	–	–	–	–
CCOc1ccc(-c2nnc(-c3ccccc3)n2-c2ccccc2)cc1	–	–	–	65	–	–
O=C(O)Cc1ccc(NS(=O)(=O)c2ccccc2Cl)cc1	?	–	·	–	·	–
Cc1ccc(CN2C(=O)/C(=C\c3ccc(C(=O)NCc4cccnc4)cc3)Oc3ccccc32)cc1	–	–	–	–	–	–
COc1ccc(C(=O)N(Cc2ccco2)Cc2cc3cc(C)ccc3[nH]c2=O)cc1OC	–	·	·	–	·	–
O=S(=O)(c1cnccc1N1CCN(/N=C/c2ccccc2)CC1)N1CCCCC1	–	–	–	50	–	–
Cc1ccc(C)c(NC(=S)NC2CC3CCCC(C2)N3CC(C)C)c1 (configuration not stated)	–	–	–	65	–	–
Cc1ccc2nc(NC(=O)C3CCN(S(=O)(=O)c4cccs4)CC3)sc2c1	·	–	–	52	–	–
Cc1ccc(NC(=S)NCCc2ccccc2)c(C)c1	–	–	–	80	–	–
O=C(N/N=C/c1cccc(Br)c1)c1ccc(Cn2cc(Br)cn2)o1	–	–	–	–	–	–
COCc1cc(S(=O)c2ccc(Cl)cc2)nc(C)n1 (configuration not stated)	·	–	·	98.5	·	–
COc1ccc(C(=O)C2CCCN(Cc3cnc(N4CCOCC4)s3)C2)cc1F (configuration not stated)	·	–	·	·	·	·
CCN1CCN(C(=S)c2ccc(Cl)cc2)CC1	–	·	–	88.0	–	–
Cc1ccc(C)c(NC(=O)CSc2nnc(-c3ccco3)o2)c1	·	–	–	–	–	–
CCOc1ccc(N(CC(=O)N2CCCC2)S(=O)(=O)c2c(C)noc2C)cc1	·	–	–	–	–	–
O=C(NNC(=O)c1cccs1)c1ccncc1	·	–	·	–	·	–
COc1ccc(C(C#N)Nc2ccccc2)cc1 (configuration not stated)	–	–	–	–	–	–
COc1ccc(C(NC(C)=O)c2c(O)ccc3ccccc23)cc1OC (configuration not stated)	·	–	–	–	–	–
CCOC(=O)C1=C(C)Nc2nc(=S)[nH]n2C1c1ccc(Cl)cc1 (configuration not stated)	–	–	–	94	–	–
Nc1cc(CN2C(=O)c3ccccc3C2=O)cc(Cl)c1O	–	–	–	–	–	–
CCS(=O)(=O)N1CCN(C2CCC(c3ccccc3)CC2)CC1 (configuration not stated)	·	–	–	99	–	–
SMILES	Insulin prom inh	Ins promoter up	PTEN del growth	Lmaj promast	bCat KO growth	Autophagy mod
CN1/C(=C/C(=O)c2nc(S(C)(=O)=O)ncc2Cl)C(C)(C)c2ccccc21	·	–	2.6	83.5	2.0	–
CC1CCN(S(=O)(=O)c2ccc3c(c2)oc(=O)n3CC(=O)N2CCc3ccccc3C2)CC1	·	–	–	–	–	–
CC12CCC(C(=O)NCc3cccnc3)(OC1=O)C2(C)C (configuration not stated)	–	–	–	–	–	–
Cn1c(O)c(N=NC(=O)Cn2ccc(C(F)(F)F)n2)c2ccccc21	–	–	–	58.1	–	–
CC(C)C(=O)N1CCN(c2ccc(NC(=O)c3cccs3)cc2)CC1	–	–	–	–	–	–
COc1ccc(C(=O)NCc2cccnc2)cc1OC	–	–	–	–	–	–
CCCCN(CCCC)C(=S)N/N=C/c1c(C)[nH]n(-c2ccccc2)c1=O	·	–	–	96	–	–
CCOC(=O)/C(C#N)=C\c1cc(C)n(-c2ccccc2)c1C	–	–	–	–	–	–
O=C(/C=C/c1cn(CC(O)CN2CCCCC2)c2ccccc12)c1cccs1 (configuration not stated)	·	4.6	–	99	2.7	+
Cc1ccc(/C=C/C(O)=C2/C(=O)N(C)C3(C)CC2c2ccccc2O3)cc1 (configuration not stated)	·	–	3.0	79	5.4	–
O=C(CCCCCN1C(=O)c2ccccc2C1=O)Nc1ccc(F)cc1	–	–	–	–	–	–
